This excerpt belongs to a sample that is enriched for hits.
Dicer inh – inhibitors of Dicer pre-microRNA processing, primary screen, biochemical, cat-ELCCA, chemiluminescence; cat-ELCCA pre-miR-21 Dicer processing; active compounds read high; 6% of 47,000 active; Endoribonuclease Dicer (Homo sapiens), Q9UPY3; AID 1347074, 2019; z-score at 25 µM; in the data active = z-score above about 3, passing the limit was not always enough;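 note: plate controls were vehicle for no effect and no enzyme for full effect; higher signal means more uncleaved substrate so more Dicer inhibition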
* = called active by the depositor.

SMILES | Dicer inh
Cc1oc2ccc(OC(=O)N3CCOCC3)cc2c1C(=O)OC(C)C | -0.19
O=C1c2ccccc2C(=O)N1Cc1cccnc1 | -0.5
CC(=O)Nc1ccc(N2C(=O)C3CCCCC3C2=O)cc1Cl (centres undefined) | 1.29
Cc1ccc(-c2nnc3c4ccccc4c(C)nn23)cc1S(=O)(=O)NCc1ccccc1 | 2.83
CC(Nc1ccc(C(F)(F)F)cc1[N+](=O)[O-])c1ccccc1 (centres undefined) | 1.04
COCCCN1C(=O)C(=O)/C(=C(\O)c2ccc(C)c(F)c2)C12C(=O)N(C)c1ccccc12 (centres undefined) | 45.5
COc1ccccc1C1N=C(N)Nc2nc3ccccc3n21 (centres undefined) | 34.3*
Cc1ccc(/C(O)=C2/C(=O)C(=O)N(CCN3CCOCC3)C23C(=O)N(C)c2ccccc23)cc1F (centres undefined) | 4.18*
CN(C)c1c(F)cc(C(=O)NC(=O)Nc2nnc(C(F)(F)F)s2)cc1F | -0.95
CCOC(=O)c1c(NC(=O)CC)sc2c1CCC2 | 1.43
N#Cc1c(S/C=C(\O)c2ccc(F)cc2)nc2c(c1C(F)(F)F)CCCC2 | -0.19
Cc1ccc(C2C3=C(CC(C)(C)CC3=O)NC3=C2C(=O)CC(C)(C)C3)cc1 | 4.62*
CC1=C(C)CC2C(=O)N(c3ccc(N(C)C)cc3)C(=O)C2C1 (centres undefined) | 0.61
CC1CCC(N2CCN(C(=O)c3ccco3)CC2)CC1 (centres undefined) | 0.07
OCc1cccc2cccc(Br)c12 | -0.22
C=C(C)Cc1c(C)[nH]n(S(=O)(=O)c2ccccc2)c1=O | 1.33
COC(=O)c1cc(-c2ccc(S(=O)(=O)N3CCN(c4ccccc4)CC3)cc2)c(C(F)(F)F)s1 | -5.08
CN(C)c1ccc(CNc2nc3ccccc3n2C)cc1 | -0.16
Cc1ccc(S(=O)(=O)CC(C)N2CCCCC2)c(S(=O)(=O)CC(C)N2CCCCC2)c1 (centres undefined) | -0.8
O=C(Cn1c(NCCO)nc2ccccc21)c1ccc(Cl)cc1 | 1.79
COc1cc(OC)cc(C(=O)Nc2nc3c(s2)CCc2cc(OC)ccc2-3)c1 | 0.56
Cc1oc(-c2ccc(Cl)cc2)cc1C(=O)/C(C#N)=C/Nc1ncccn1 | 9.97
Cc1nn(-c2cc(Cl)ccc2Cl)c(N)c1-c1nc(C(C)(C)C)cs1 | -2.05
CC1=C(C(=O)OC(C)C)C(c2sccc2C)n2c(nc3ccccc32)N1 (centres undefined) | 3.52*
Cn1ccnc1SCC(=O)Nc1nc(-c2ccc(Cl)cc2)cs1 | 0.23
SMILES | Dicer inh
CC(C)N1C(=O)C(O)(CC(=O)c2ccco2)c2ccccc21 (centres undefined) | 6.92*
CC(O)CN1C(=O)c2cccc3cc([N+](=O)[O-])cc(c23)C1=O (centres undefined) | 1.79
COc1ccc(C2C3COC(C)(C)CC3=NN2C(C)=O)cc1 (centres undefined) | 2.24
Cc1cc(C)cc(N2C(=O)CC(Nc3ccc(N4CCOCC4)cc3)C2=O)c1 (centres undefined) | 0.08
CCOC(=O)c1nn(-c2ccc(C(C)(C)C)cc2)c(=N)c(C#N)c1C | -2.4
Cc1ccc(-c2cn3c4ccccc4nc3n2CCO)cc1 | 1.28
N#Cc1c(NC(=O)C2Cc3ccccc3CN2S(=O)(=O)c2ccc(F)cc2)sc2c1CCCC2 (centres undefined) | -1.19
FC(F)(F)c1cc(-c2cccs2)nc2cc(-c3ccco3)nn12 | 3.54*
Oc1ccc(/C=N/NC(=S)NC2CC3CCC2C3)cc1 (centres undefined) | 24.2*
O=c1cc(Nc2ccc(OC(F)(F)F)cc2)c2ccccc2o1 | 3.22*
CCCNC(=S)/N=C(\N)N1CCOCC1 | -0.24
O=C(O)C1C2C=CC3(CN(Cc4ccccc4)C(=O)C13)O2 (centres undefined) | 3.2*
Cn1c2c(c(=O)n(C)c1=O)C(c1ccc(OC(=O)c3ccccc3)cc1)C1=C(N2)c2ccccc2C1=O (centres undefined) | 7.1*
Cn1c(SCC(=O)N=S(C)(=O)c2ccc(Cl)cc2)nnc1C(F)(F)F (centres undefined) | -0.67
CCOc1ccc(-c2nn3c(COc4ccccc4)nnc3s2)cc1 | 1.99
CCOc1ccc(NC2CC(=O)N(c3ccc(OC)cc3OC)C2=O)cc1 (centres undefined) | -1.91
Cc1onc2c(=O)[nH]nc(-c3ccccc3)c12 | -0.63
COc1cc(C2Nc3ccccc3NC3=C2C(=O)CC(c2ccc(OC)c(OC)c2)C3)ccc1O (centres undefined) | -0.72
COc1cc2nc(-c3ccccc3)oc(=O)c2cc1OC | -0.18
CC1(C)CC(=O)C2=C(C1)NC1=C(C(=O)CC(C)(C)C1)C2c1ccccc1 | -0.35
C=CCOc1ccc2[nH]c(C)c(C(=O)OCC)c2c1 | -0.95
O=C(OCc1ccccn1)c1ccc(COc2ccc3ccccc3c2)o1 | 3.03*
CC(/C=C/c1ccccc1)=N\OC(=O)NC(C)C | -0.54
CC(=O)O[C@@H]1OC[C@@H](OC(C)=O)[C@H](OC(C)=O)[C@H]1OC(C)=O | 50.7
CC(=O)Oc1ccc2c(=O)c(Oc3ccccc3)c(C(F)(F)F)oc2c1C | 0.69
SMILES | Dicer inh
COc1ccc(-c2nc(SCc3ccccc3)n[nH]2)cc1 | -2.33
CC(C)(C)c1ccc(-c2[nH]nc(NC(=O)c3ccccc3F)c2Br)cc1 | 2.76
O=C1CSC(=Nc2c(Cl)cccc2Cl)N1CCc1ccccc1 | 2.78
Cc1cc(Oc2ccccc2)ccc1[N+](=O)[O-] | 0.8
O=C(NC1CCN(S(=O)(=O)c2cc(C(F)(F)F)cc(C(F)(F)F)c2)CC1)C1CCCCC1 | -0.21
S=c1[nH]nc(Cc2ccccc2)n1-c1ccc(Cl)cc1 | -0.95
CCOc1cc(C2c3c(oc4ccc(C)cc4c3=O)C(=O)N2Cc2ccc3c(c2)OCO3)ccc1O (centres undefined) | 0.86
COC(=O)C(C)Sc1nnc(-c2ccc(Br)cc2)o1 (centres undefined) | 1.6
Cc1ccc(N=Nc2c(C)[nH]n(-c3ccccc3)c2=O)c(C)c1 | 0.73
O=C(c1ccc(C(F)(F)F)cc1)N1CCSC1COc1ccc([N+](=O)[O-])cc1 (centres undefined) | 1.13

Source: PubChem
